A number with no mark means an inactive call. Records with an inconclusive call do not appear. Where a call stands in place of a potency, no number is given. Activity calls are given as the source filed them. Unless noted, calls come from the whole dose curve; as a rule, active = well fitted curve in the direction sought with a large enough effect in the repeat runs; inconclusive = weak or mixed curves; inactive = no such curve, though single readings can be large; an effect the other way counts as inactive or inconclusive.
Experiments:
[1] = qHTS assay to identify small molecule agonists of the estrogen receptor alpha (ER-alpha) signaling pathway in the presence of an antagonist - cell viability counter screen (AID 1259386);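 note: cells exposed to compounds for 22 h at 37 °C before the viability read; nearly all actives have a fitted effect of over 30% in size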; note: potency is the fitted concentration of half-maximal effect
Procedure, shortened: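 VM7Luc4E2, stripped-serum pre-culture 5 d; 24hr plating; +ICI-182,780 10.0nM final; cpds 15 conc, 22hr, 37C/5% CO2; CellTiter-Fluor added at 21hr, fluorescence 1hr later.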

[2] = target: Progesterone receptor (Homo sapiens) (UniProt P06401); assay: qHTS assay to identify small molecule agonists of the progesterone receptor (PR) signaling pathway (AID 1346784; calls by dose curve; note: nearly all actives have a fitted effect of over 30% in size; note: potency is the fitted concentration of half-maximal effect)
Procedure, shortened: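 HEK 293T PR-UAS-bla reporter cells, 2% charcoal-stripped FBS; 6 hr settle at 37C/5% CO2, compound (DMSO) 16 hr, LiveBLAzer B/G FRET substrate 2 hr RT, fluorescence intensity read.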

[3] = target: Progesterone receptor (Homo sapiens) (UniProt P06401); assay: qHTS assay to identify small molecule antagonists of the progesterone receptor (PR) signaling pathway (AID 1346795; active = well fitted inhibition curve with a large enough effect in the signal ratio in the repeat runs, not every such curve was filed as active; the % refers to the signal ratio; note: potency is the fitted concentration of half-maximal effect)
Procedure, shortened: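 Beta-lactamase reporter, HEK293T PR-UAS-bla line; 2% charcoal-stripped FBS; 6 hr pre-incubation, 37C/5% CO2. Compound + R5020 1 nM final, 16 hr. LiveBLAzer B/G FRET substrate, 2 hr RT; fluorescence intensity read.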

[4] = qHTS assay to identify small molecule antagonists of the progesterone receptor (PR) signaling pathway - cell viability counter screen (AID 1346798); note: nearly all actives have a fitted effect of over 50% in size; note: potency is the fitted concentration of half-maximal effect
Procedure, shortened: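 Luminescence readout (CellTiter-Glo, 30 min, RT) of viability in PR-UAS-bla HEK293T cells exposed to compound and R5020 agonist for 16 hr at 37C, 5% CO2; run in the same wells as the beta-lactamase reporter read.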

[5] = qHTS assay to identify small molecule agonists of the progesterone receptor (PR) signaling pathway - cell viability counter screen (AID 1346799; calls by dose curve; note: nearly all actives have a fitted effect of over 45% in size; note: potency is the fitted concentration of half-maximal effect)
Procedure, shortened: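 HEK293T PR-UAS-bla, 3,000 cells/well, 2% charcoal-stripped FBS; 6 h settle, compound 16 h at 37C/5% CO2; LiveBLAzer 2 h RT, then CellTiter-Glo 30 min RT, luminescence read.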

[6] = qHTS assay to identify small molecule antagonists of the TGF-beta/Smad signaling pathway - cell viability counter screen (AID 1346824); note: nearly all actives have a fitted effect of over 50% in size
Procedure, shortened: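 Cytotoxicity counter-screen run in the same wells as the beta-lactamase Smad reporter read: CellTiter-Glo luminescence after 30 min at room temperature. HEK 293T SBE-bla cells had 5 hr compound exposure at 37 C with TGF-beta1 (0.25 ng/mL stock).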

[7] = qHTS assay to identify small molecule agonists of the TGF-beta/Smad signaling pathway - cell viability counter screen (AID 1346829); note: top concentration of the series differs between compounds; nearly all actives have a fitted effect of over 45% in size
Procedure, shortened: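 CellTiter-Glo luminescence readout; SBE-bla HEK 293T cells, overnight plating, compound 5 hr at 37 C/5% CO2, then bla substrate 2 hr RT, then CellTiter-Glo 30 min RT.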

[8] = qHTS assay to identify small molecule agonists of the TGF-beta/Smad signaling pathway (AID 1346859; active = well fitted activation curve with a large enough effect in the signal ratio in the repeat runs, not every such curve was filed as active; the % refers to the signal ratio; note: series mostly up to about 77 µM)
Procedure, shortened: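 Read-out: fluorescence at 460 and 530 nm (405 nm excitation) after a 2 hr room-temperature incubation with beta-lactamase FRET substrate. SBE-bla HEK 293T cells had been treated with test compounds for 5 hr at 37 C.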

[9] = target: Thyrotropin-releasing hormone receptor (Homo sapiens) (UniProt P34981); assay: qHTS assay to identify small molecule agonists of the thyrotropin-releasing hormone receptor (TRHR) signaling pathway (AID 1346891; calls by dose curve;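 note: HEK293 cells expressing TRHR with calcium dye readout; series mostly up to about 58 µM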)
Procedure, shortened: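 HEK293/TRHR cells, 1500 per well, 18 h 37 °C; Ca dye 2 h 37 °C; pin-tool compound addition (agonist mode); kinetic fluorescence 3 min, 1 s reads; 15 concentrations, triplicate.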

[10] = target: Thyrotropin-releasing hormone receptor (Homo sapiens) (UniProt P34981); assay: qHTS assay to identify small molecule antagonists of the thyrotropin-releasing hormone receptor (TRHR) signaling pathway (AID 1346877; active = well fitted inhibition curve with a large enough effect in the repeat runs, not every such curve was filed as active; note: series mostly up to about 51 µM)
Procedure, shortened: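 Intracellular calcium fluorescence, read kinetically every second over 3 min, reports TRH-evoked signalling in HEK293 cells carrying TRHR. Test compounds were added 5 min ahead of a 1 nM TRH challenge.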

Sequence of Thyrotropin-releasing hormone receptor (Homo sapiens) (P34981 whole entry, looked up): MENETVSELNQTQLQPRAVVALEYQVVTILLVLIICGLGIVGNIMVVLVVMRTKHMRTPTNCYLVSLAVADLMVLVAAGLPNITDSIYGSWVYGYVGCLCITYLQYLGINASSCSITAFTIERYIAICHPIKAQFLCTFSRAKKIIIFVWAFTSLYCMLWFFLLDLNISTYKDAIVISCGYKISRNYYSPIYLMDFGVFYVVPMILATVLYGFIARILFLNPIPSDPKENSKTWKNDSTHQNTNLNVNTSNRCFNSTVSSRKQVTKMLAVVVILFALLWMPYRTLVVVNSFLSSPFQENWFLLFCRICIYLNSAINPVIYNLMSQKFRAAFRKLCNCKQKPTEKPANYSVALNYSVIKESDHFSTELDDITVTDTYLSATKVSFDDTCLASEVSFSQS
Sequence of Progesterone receptor (Homo sapiens) (P06401 whole entry, looked up): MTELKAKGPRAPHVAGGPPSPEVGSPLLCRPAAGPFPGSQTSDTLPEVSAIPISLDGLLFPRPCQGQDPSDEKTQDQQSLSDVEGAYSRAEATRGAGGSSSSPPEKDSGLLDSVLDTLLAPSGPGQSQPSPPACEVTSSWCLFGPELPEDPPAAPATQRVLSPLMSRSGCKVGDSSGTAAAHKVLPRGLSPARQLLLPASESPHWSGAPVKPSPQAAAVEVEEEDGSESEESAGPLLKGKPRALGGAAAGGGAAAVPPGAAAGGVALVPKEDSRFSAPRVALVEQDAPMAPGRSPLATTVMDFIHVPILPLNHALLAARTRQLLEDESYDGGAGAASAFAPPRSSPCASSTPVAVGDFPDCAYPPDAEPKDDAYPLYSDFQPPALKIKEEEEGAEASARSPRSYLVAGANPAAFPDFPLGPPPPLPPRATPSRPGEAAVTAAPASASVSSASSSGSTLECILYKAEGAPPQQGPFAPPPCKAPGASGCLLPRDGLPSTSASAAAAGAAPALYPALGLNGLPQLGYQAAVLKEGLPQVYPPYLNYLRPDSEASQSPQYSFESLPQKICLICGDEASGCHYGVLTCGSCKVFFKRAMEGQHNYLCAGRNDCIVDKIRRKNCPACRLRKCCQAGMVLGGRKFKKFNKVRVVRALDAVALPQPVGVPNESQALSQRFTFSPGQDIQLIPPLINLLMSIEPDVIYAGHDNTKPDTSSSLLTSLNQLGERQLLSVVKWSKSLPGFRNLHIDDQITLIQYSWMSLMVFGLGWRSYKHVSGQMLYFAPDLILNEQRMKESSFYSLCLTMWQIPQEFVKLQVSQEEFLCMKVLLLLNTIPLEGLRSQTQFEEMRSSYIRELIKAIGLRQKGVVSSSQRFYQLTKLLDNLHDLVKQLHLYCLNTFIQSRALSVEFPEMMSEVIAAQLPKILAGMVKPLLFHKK

Compound	Potency [1]	Potency [2]	Potency [3]	Potency [4]	Potency [5]	outcome [6]	Potency [7]	Potency [8]	outcome [9]	outcome [10]
CC(=O)OCCC1CCCCC1	inactive	inactive	inactive	inactive	inactive	inactive	inactive	inactive	inactive	
Nc1c(Cl)cc(Cl)cc1[N+](=O)[O-]	inactive	inactive	inactive	inactive	inactive	inactive	inactive	inactive	inactive	inactive
CC(=O)Oc1cccc(O)c1	inactive	inactive	inactive	inactive		inactive	inactive	inactive	inactive	inactive
CSSc1ccoc1C	inactive	inactive	inactive	inactive		inactive	inactive	inactive	inactive	inactive
SCCc1cnccn1	inactive	inactive	43.3 µM (active)	30.6 µM (active)		inactive	inactive	inactive	inactive	inactive
CCCOC(=O)c1c(Cl)c(Cl)c(Cl)c(Cl)c1C(=O)OCCC	inactive	inactive	17.2 µM (active)	inactive	inactive		inactive	inactive	inactive	inactive
COc1cc(NS(=O)(=O)c2ccc(N)cc2)nc(C)n1	inactive	inactive	inactive	inactive		inactive	inactive	inactive	inactive	inactive
CCC(=O)OCc1ccc(OC)cc1	inactive	inactive	inactive	inactive	inactive		inactive	inactive	inactive	inactive
CNc1c2c(nn1C)CCCC2	inactive	inactive	inactive	inactive		inactive	inactive	inactive	inactive	inactive
CCCCCCC(CO)CCCC (configuration not stated)	inactive	inactive	inactive	inactive		inactive	inactive	inactive	inactive	inactive
Cc1ccc(NC(=O)N(C)C)cc1NC(=O)N(C)C	inactive	inactive	inactive	inactive		inactive	inactive	inactive	inactive	inactive
O=C(O)c1cccc(Oc2ccccc2)c1	inactive	inactive	inactive	inactive	inactive	inactive	inactive		inactive	inactive
CCCCCC	inactive	inactive	inactive	inactive		inactive	inactive	inactive	inactive	inactive
CNCc1ccc(NC(=O)c2c[nH]c3c2C(=O)CCC3)cc1	inactive	inactive	inactive	inactive		inactive	inactive	inactive	inactive	inactive
CCCCCCC(O)CCOC(C)=O (configuration not stated)	inactive	inactive	inactive	inactive		inactive	inactive	inactive	inactive	inactive
C[C@H](CS)C(=O)N1CCC[C@H]1C(=O)O	inactive	inactive	inactive	inactive	inactive		inactive	inactive	inactive	inactive
O=C(C(=O)c1ccco1)c1ccco1	inactive	2.75 µM (active)	inactive	inactive		inactive	inactive	inactive		
C=CC(=O)O	inactive	inactive	inactive	inactive		inactive	inactive	inactive		
CCOc1ncc(F)c(=O)[nH]1	inactive	inactive	inactive	inactive		inactive	inactive	inactive	inactive	inactive
CC(C)C1CCC(C(=O)N[C@H](Cc2ccccc2)C(=O)O)CC1 (some centres not stated)	inactive	inactive	inactive	inactive		inactive	inactive	inactive		
CCN(CC)c1ccc(C(=C2C=CC(=[N+](CC)CC)C=C2)c2ccc(S(=O)(=O)O)cc2S(=O)(=O)[O-])cc1	17.2 µM (active)	inactive	inactive	30.6 µM (active)	24.3 µM (active)			inactive	inactive	inactive
NC(=O)CCCCC(N)=O	inactive	inactive	inactive	inactive		inactive	inactive	inactive	inactive	inactive
Cc1ccc2c(c1)CCCN2	inactive	inactive	inactive	inactive		inactive	inactive	inactive	inactive	inactive
CCC(CO)(CO)[N+](=O)[O-]	inactive	inactive	inactive	inactive		inactive	inactive	inactive		
CCCCCCCCCCCC(=O)OCC(O)CO (configuration not stated)	inactive	inactive	inactive	inactive		inactive	inactive	inactive	inactive	
COC(C)(C)OC	inactive	inactive	inactive	inactive		inactive	inactive	inactive	inactive	inactive
CC[C@H]1OC(=O)[C@H](C)[C@@H](O[C@H]2C[C@@](C)(OC)[C@@H](O)[C@H](C)O2)[C@H](C)[C@@H](O[C@@H]2O[C@H](C)C[C@H](N(C)C)[C@H]2O)[C@](C)(O)C[C@@H](C)/C(=N\OCOCCOC)[C@H](C)[C@@H](O)[C@]1(C)O	7.19 µM (active)	inactive	inactive	inactive		inactive	inactive	inactive		
